Assay results reported in PubChem BioAssay (Tox21).
Inconclusive results are not listed. Active and inactive are the calls of the source. The call rests on the fitted dose curve; in most records, active means well fitted curve in the direction sought with a large enough effect in the repeat runs; inconclusive means weak or mixed curves; inactive means no such curve, though single readings can be large; an effect the other way counts as inactive or inconclusive.

Experiments:
[1] = qHTS RealTime-Glo MT Cell Viability Assay in HepG2 cells - 40 hour (AID 1224870); further: nearly all actives have a fitted effect of over 50% in size; further: potency means the concentration at half of the fitted maximal effect
In short: (§1)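 Real-time viability: cells seeded at 600 per well together with NanoLuc and cell-permeant prosubstrate, compounds added after 5 h incubation. Luminescence tracked at 0, 8, 16, 24, 32 and 40 h of exposure.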

[2] = qHTS RealTime-Glo MT Cell Viability Assay in HepG2 cells - 8 hour (AID 1224873); further: nearly all actives have a fitted effect of over 55% in size
In short: as §1

[3] = qHTS RealTime-Glo MT Cell Viability Assay in HEK293 cells - 40 hour (AID 1224874); conditions: RealTime-Glo luminescence; max response: stronger effect = lower value; further: nearly all actives have a fitted effect of over 50% in size
In short: (§2)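 Real-time viability in HEK293: signal arises when living cells convert a prosubstrate for NanoLuc in the medium, so luminescence tracks viable cell number. Compound (23 nL, DMSO) added 5 h post-seeding; kinetic reads at 0–40 h, 37 C.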

[4] = A CellTox Green Cytotoxicity Assay to monitor cytotoxicity in HEK293 cells - 24 hour (AID 1224875); further: series mostly up to about 77 µM; nearly all actives have a fitted effect of over 45% in size
In short: (§3)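 Cells (HEK293, 600/well) and dye reagent are dispensed together. After 5 h at 37 C, 23 nL compound is pinned in. Plates stay at 37 C for 40 h with fluorescence read at 0h, 8h, 16h, 24h, 32h and 40h.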

[5] = qHTS RealTime-Glo MT Cell Viability Assay in HepG2 cells - 32 hour (AID 1224877); further: nearly all actives have a fitted effect of over 55% in size; further: potency means the concentration at half of the fitted maximal effect
In short: (§4)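 HepG2 cells were seeded at 600 cells/well together with NanoLuc luciferase and a cell-permeant prosubstrate, preincubated 5 h at 37 C/5% CO2, then pin-dosed with compounds in DMSO. Nonlytic luminescence from viable cells was read at each time point.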

[6] = A CellTox Green Cytotoxicity Assay to monitor cytotoxicity in HepG2 cells - 40 hour (AID 1224879); further: nearly all actives have a fitted effect of over 40% in size; further: potency means the concentration at half of the fitted maximal effect
In short: (§5)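 Cells and non-lytic dye reagent are dispensed together (600 HepG2 cells/well) and incubated 5 h before DMSO compound transfer. Kinetic fluorescence is then recorded in the same wells during 40 h at 37 C.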

[7] = qHTS RealTime-Glo MT Cell Viability Assay in HEK293 cells - 0 hour (AID 1224880); further: top concentration of the series differs between compounds; nearly all actives have a fitted effect of over 45% in size
In short: as §2

[8] = A CellTox Green Cytotoxicity Assay to monitor cytotoxicity in HEK293 cells - 32 hour (AID 1224881); further: nearly all actives have a fitted effect of over 40% in size
In short: as §3

[9] = A CellTox Green Cytotoxicity Assay to monitor cytotoxicity in HepG2 cells - 0 hour (AID 1224882); further: nearly all actives have a fitted effect of over 35% in size
In short: as §5

[10] = A CellTox Green Cytotoxicity Assay to monitor cytotoxicity in HEK293 cells - 8 hour (AID 1224884); further: nearly all actives have a fitted effect of over 35% in size
In short: as §3

[11] = qHTS RealTime-Glo MT Cell Viability Assay in HepG2 cells - 16 hour (AID 1224885); further: nearly all actives have a fitted effect of over 50% in size
In short: as §4

[12] = qHTS RealTime-Glo MT Cell Viability Assay in HEK293 cells - 24 hour (AID 1224886); further: top concentration of the series differs between compounds; nearly all actives have a fitted effect of over 50% in size
In short: (§6)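 HEK293 cells were seeded at 600 cells/well together with NanoLuc luciferase and cell-permeant prosubstrate, preincubated 5 h at 37 C/5% CO2, then given compound in DMSO by pintool. Luminescence from viable-cell prosubstrate reduction was read repeatedly over 40 h.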

[13] = qHTS RealTime-Glo MT Cell Viability Assay in HEK293 cells - 8 hour (AID 1224887)
In short: as §2

[14] = A CellTox Green Cytotoxicity Assay to monitor cytotoxicity in HEK293 cells - 16 hour (AID 1224888); further: nearly all actives have a fitted effect of over 35% in size
In short: as §3

[15] = qHTS RealTime-Glo MT Cell Viability Assay in HepG2 cells - 0 hour (AID 1224889); further: nearly all actives have a fitted effect of over 50% in size
In short: as §4

[16] = qHTS RealTime-Glo MT Cell Viability Assay in HEK293 cells - 16 hour (AID 1224872)
In short: as §6

[17] = A CellTox Green Cytotoxicity Assay to monitor cytotoxicity in HepG2 cells - 16 hour (AID 1224876); further: nearly all actives have a fitted effect of over 45% in size; further: potency means the concentration at half of the fitted maximal effect
In short: as §5

[18] = A CellTox Green Cytotoxicity Assay to monitor cytotoxicity in HepG2 cells - 24 hour (AID 1224878); further: nearly all actives have a fitted effect of over 45% in size; further: potency means the concentration at half of the fitted maximal effect
In short: as §5

[19] = A CellTox Green Cytotoxicity Assay to monitor cytotoxicity in HepG2 cells - 32 hour (AID 1224883); further: nearly all actives have a fitted effect of over 50% in size; further: potency means the concentration at half of the fitted maximal effect
In short: as §5
On the % scale 0 is the no-effect control and ±100 the full control effect.

CC(C)NC[C@@H](O)COc1cccc2ccccc12
inactive: Potency [1] | outcome [2] | max response [3] -27.3% | Potency [4] | Potency [5] | Potency [6] | outcome [7] | Potency [8] | Potency [9] | Potency [10] | outcome [11] | Potency [12] | Potency [13] | Potency [14] | Potency [15]

CCCc1c2oc(C(=O)O)cc(=O)c2cc2c(=O)cc(C(=O)O)n(CC)c12
inactive: Potency [1] | Potency [16] | outcome [2] | max response [3] 1.42% | Potency [17] | Potency [5] | Potency [18] | outcome [7] | Potency [9] | outcome [11] | Potency [13] | Potency [15]

NC(=O)NS(=O)(=O)c1ccc(Cl)cc1
inactive: Potency [1] | Potency [16] | outcome [2] | max response [3] 0.44% | Potency [4] | Potency [5] | Potency [18] | Potency [6] | outcome [7] | Potency [8] | Potency [9] | Potency [19] | Potency [10] | outcome [11] | Potency [13] | Potency [14] | Potency [15]

CC(C)OC(C)C
inactive: Potency [1] | Potency [16] | outcome [2] | max response [3] 20.1% | Potency [4] | Potency [5] | Potency [18] | Potency [6] | outcome [7] | Potency [8] | Potency [9] | Potency [19] | Potency [10] | outcome [11] | Potency [13] | Potency [14] | Potency [15]

NCCCN1CCN(CCCN)CC1
inactive: Potency [1] | Potency [16] | outcome [2] | Potency [4] | Potency [17] | Potency [5] | outcome [7] | Potency [8] | Potency [9] | Potency [10] | outcome [11] | Potency [12] | Potency [13] | Potency [14] | Potency [15]

O=S(=O)(O)C(F)(F)F
inactive: Potency [1] | Potency [16] | outcome [2] | max response [3] 7.92% | Potency [4] | Potency [17] | Potency [5] | Potency [18] | Potency [6] | outcome [7] | Potency [8] | Potency [9] | Potency [10] | outcome [11] | Potency [12] | Potency [14] | Potency [15]

CCN1CC(CCN2CCOCC2)C(c2ccccc2)(c2ccccc2)C1=O (stereo unspecified)
inactive: Potency [1] | Potency [16] | outcome [2] | max response [3] 20.2% | Potency [4] | Potency [17] | Potency [5] | Potency [18] | outcome [7] | Potency [8] | Potency [9] | Potency [10] | outcome [11] | Potency [12] | Potency [13] | Potency [15]

O=C(O)c1cccc(Cl)c1Cl
inactive: Potency [1] | Potency [16] | outcome [2] | Potency [4] | Potency [5] | Potency [18] | Potency [6] | outcome [7] | Potency [8] | Potency [9] | Potency [19] | Potency [10] | outcome [11] | Potency [12] | Potency [13] | Potency [14] | Potency [15]

CCCNC(C)(C)COC(=O)c1ccccc1
inactive: Potency [1] | Potency [16] | outcome [2] | max response [3] 2.27% | Potency [4] | Potency [17] | Potency [5] | Potency [18] | outcome [7] | Potency [8] | Potency [9] | Potency [19] | Potency [10] | outcome [11] | Potency [12] | Potency [13] | Potency [14] | Potency [15]

COc1cc(Cl)ccc1Cl
inactive: Potency [1] | Potency [16] | outcome [2] | max response [3] -0.591% | Potency [5] | Potency [6] | outcome [7] | Potency [9] | Potency [19] | Potency [10] | outcome [11] | Potency [12] | Potency [13] | Potency [14] | Potency [15]

CCOC(=O)[C@H](CCc1ccccc1)N[C@@H](C)C(=O)N1Cc2cc(OC)c(OC)cc2C[C@H]1C(=O)O
inactive: Potency [1] | outcome [2] | Potency [4] | Potency [17] | Potency [5] | Potency [18] | outcome [7] | Potency [8] | Potency [9] | Potency [19] | Potency [10] | outcome [11] | Potency [12] | Potency [13] | Potency [14] | Potency [15]

CCc1nnc(NS(=O)(=O)c2ccc(N)cc2)s1
inactive: Potency [1] | Potency [16] | outcome [2] | max response [3] 6.63% | Potency [4] | Potency [5] | Potency [18] | Potency [6] | outcome [7] | Potency [8] | Potency [9] | Potency [19] | Potency [10] | outcome [11] | Potency [13] | Potency [15]

CC(C)=CCC[C@](C)(O)[C@@H]1CC=C(C)CC1
active: Potency [17] 43.6 µM | Potency [18] 43.6 µM | Potency [6] 49 µM | Potency [19] 43.6 µM
inactive: Potency [1] | Potency [16] | outcome [2] | max response [3] -6.23% | Potency [4] | Potency [5] | outcome [7] | Potency [9] | Potency [10] | outcome [11] | Potency [12] | Potency [13] | Potency [15]

Cc1cc2nc(N)sc2cc1C
inactive: Potency [1] | Potency [16] | outcome [2] | Potency [4] | Potency [17] | Potency [5] | Potency [6] | outcome [7] | Potency [8] | Potency [9] | Potency [19] | Potency [10] | outcome [11] | Potency [12] | Potency [13] | Potency [14] | Potency [15]

ICCc1ccccc1
inactive: Potency [16] | outcome [2] | max response [3] 22.5% | Potency [17] | Potency [18] | outcome [7] | Potency [9] | Potency [19] | Potency [10] | outcome [11] | Potency [12] | Potency [13] | Potency [14] | Potency [15]
active: Potency [1] 9.57 µM | Potency [5] 12.1 µM

CCOc1ccccc1N
inactive: Potency [1] | Potency [16] | outcome [2] | Potency [4] | Potency [17] | Potency [5] | Potency [6] | outcome [7] | Potency [8] | Potency [9] | Potency [19] | Potency [10] | outcome [11] | Potency [13] | Potency [15]
